Compound activity deposited in PubChem by Broad Institute.
aSyn 5UTR act: Activators working through SNCA 5'UTR binding (MLPCN) | alpha-synuclein 5'UTR reporter, activators screen | activity score, % (tested at 7.5 µM), hits read low | 300,000 compounds, 7.1% hits; in the data active = activity score below about -60%
Active calls of the source: *. Not all results are given here.

SMILES | aSyn 5UTR act
O=C(c1ccc2nc(Cc3ccccc3F)oc2c1)N1CCCC1 | -150.4*
Nc1nonc1-c1noc(COc2ccccc2Cl)n1 | -161.7*
Cc1ccc(NC(=O)N2CCc3ccccc3C2)c(C)c1 | -75.5*
Cc1nnc(SCc2ccc(F)cc2Cl)s1 | -80.6*
O=[N+]([O-])c1cccc(-c2csc(N/N=C/c3cccc(O)c3)n2)c1 | -216.1*
CCN(CC)c1ccc(NC(=O)c2cc(Cl)ccc2OC)cc1 | -62.9*
COc1ccc2cc(-c3ccccc3)c(=O)oc2c1 | -71.7*
COc1ccc(Nc2oc(-c3cccs3)nc2C#N)cc1 | -171.3*
CCCN1CCC(=O)N([C@H](CSc2ccc(Br)cc2)c2ccccc2)CC1 | -120.2*
Cc1ccccc1NC(=O)CSc1nnc(-c2ccccn2)o1 | -77.1*
Brc1ccc(NC2=Nc3ccccc3CC2)cc1 | -172.0*
O=C(Nc1cnc2ccccn2c1=O)c1ccc(F)cc1 | -92.0*
CCN(CC)S(=O)(=O)c1cc(C(=O)Nc2ccc(Cl)cn2)ccc1C | -118.3*
Cc1c(Cl)cnc(NC(=O)COC(=O)c2ccc3ncsc3c2)c1Cl | 67.1
Cn1ccc(C(=O)Nc2ccc(Br)cc2Br)n1 | -79.3*
Cc1ccc(C(=O)NC2CCc3ccccc3C2=O)cc1 (stereo unspecified) | -168.9*
C=CCOC(=O)/C(=C/c1cccc2ccccc12)NC(=O)c1ccccc1 | -258.1*
CC(C)(C)c1ccc(-c2csc(NC(=O)CN3C(=O)NC4(CCCCC4)C3=O)n2)cc1 | -78.7*
O=c1c2ccccc2oc2cc(-c3ccc4[nH]ccc4c3)ccc12 | -97.3*
Cc1cccc(-n2[nH]c3c4c(ccc3c2=O)C(=O)c2ccccc2C4=O)c1 | -62.0*
CCN(CC)C(=O)CCCSc1nnc(Nc2ccccc2F)s1 | -74.9*
C/C(=N\NC(=O)C(C)n1nc(C)c([N+](=O)[O-])c1C)c1ccccc1O (stereo unspecified) | 77.8
CCOC(=O)c1ccc2[nH]c3ccccc3c2c1 | -132.6*
CCOC(=O)c1c(NC(=O)CSc2cccc[n+]2[O-])sc(C(=O)Nc2ccccc2)c1C | -104.7*
Cc1ccc(OCc2ccc(C(=O)Nc3nccs3)o2)cc1C | -110.2*
SMILES | aSyn 5UTR act
CC(C)CSc1nc2ccccc2[nH]1 | -95.2*
O=c1oc2ccccc2cc1-c1nc2c(s1)CCCC2 | 43.8
COc1ccc(/C=N\NC(=O)c2cccc(F)c2)cc1COc1ccccc1 | 88.0
CCCCc1nnc(NC(=O)C2CCCO2)s1 (stereo unspecified) | -85.5*
COc1nc(C)ccc1-c1noc(-c2ccco2)n1 | -124.1*
CSc1ccccc1NC(=O)c1ccc(CN2CCOCC2)cc1 | -96.7*
Cc1ccc(C(=O)NCCn2cc(SCC(=O)Nc3cc(C)on3)c3ccccc32)cc1 | -77.7*
Nc1ccc2oc(=O)c3ccccc3c2c1 | -174.1*
O=C(O)CCC(=O)Nc1ccccc1C(=O)NCCc1ccccc1 | -77.7*
Cc1ccc(C)c(OCCn2cc(/C=C(\C#N)C(=O)NCc3ccco3)c3ccccc32)c1 | 52.0
COc1cccc(C(=O)Oc2ccccc2/C=C\C(=O)c2cc3ccccc3o2)c1 | -191.9*
Cc1c(-c2ccccc2)[nH]n2c(=O)c3c(nc12)CCCC3 | -166.2*
O=C(c1noc2c1CCc1ccccc1-2)N1CCOCC1 | -71.9*
O=C(c1cc(-c2ccc(F)cc2)on1)N1CCCc2ccccc21 | -62.1*
C/C(=N\NC(=O)CC(C)C)c1ccc(N2CCCCC2)cc1 | -62.0*
O=C1CCCCC/C1=N/Nc1ccc(OCc2ccccc2)cc1 | -74.0*
Cc1occc1C(=O)Nc1cccc(C(=O)O)c1 | -84.5*
CCCc1ccc(-c2cc(NC(=O)CSc3nnc(N)s3)n(-c3ccccc3)n2)cc1 | -146.2*
CCc1sc(C(=O)Nc2ccc3c(c2)OCCO3)cc1Br | -192.6*
C/C(=N\NC(=O)c1nc2ccccn2c1C)c1ccco1 | -135.1*
C=C(C)C(=O)Nc1nnc(-c2cccs2)s1 | -93.9*
CCOC(=O)N/N=C/c1ccc(F)cc1F | -76.6*
O=C(CCc1ccccc1)Nc1cccnc1 | -63.1*
CC(=C/c1ccccc1)/C=N/n1cnnc1 | 55.9
CCN1/C(=C2/SC(=S)N(C)C2=O)C=Cc2cc(C)ccc21 | -68.3*
SMILES | aSyn 5UTR act
Cc1cc(NC(=O)/C=C/c2ccccc2Cl)n(-c2nc3ccccc3[nH]2)n1 | -110.7*
O=C(Nc1cccc(Cl)c1)N1CCc2ccccc2C1 | -185.4*
Nc1c(C(=O)Nc2ccc3c(c2)OCCO3)nnn1Cc1cccc(Br)c1 | -163.3*
c1ccc(COc2ccc(OCCCN3CCCC3)cc2)cc1 | 54.8
COc1ccc2c(c1OC)C(=O)N1c3ccccc3SC21 (stereo unspecified) | -142.3*
O=C(/C=C\c1ccc(-c2ccccc2)o1)c1ccccc1 | -61.7*
O=C(COc1ccccc1Cl)NCc1ccccc1 | -72.3*
Brc1c(CSc2nc3ccccc3s2)nc2ncccn12 | -109.6*
CCN(CC)S(=O)(=O)c1ccc(C)c(C(=O)Oc2cccc(-c3cnc4ccccc4n3)c2)c1 | -178.0*
CN(C)C=Nc1ccc2nc3c(cc2c1)[nH]c1ccccc13 | -232.7*
CCc1cc2c(=O)n(-c3ccccc3)cnc2s1 | -95.5*
Cc1ccc(-c2csc(N3C(=N)SCC3=O)n2)cc1 | -161.7*
